Shown are actives, neighbours in structure and some others; about 11% of the full set was active somewhere.
HP1b binding inh: HP1-beta chromodomain-methylated histone interaction inhibition; P83916; Potency, µM (highest dose often 114 µM), usual class: inhibitors; AlphaScreen HP1-beta / biotin-H3K9me3 peptide binding; actives 0.56% (n = 390,000); note: nearly all actives have a fitted effect of over 70% in size
Target sequence (P83916 whole entry, looked up): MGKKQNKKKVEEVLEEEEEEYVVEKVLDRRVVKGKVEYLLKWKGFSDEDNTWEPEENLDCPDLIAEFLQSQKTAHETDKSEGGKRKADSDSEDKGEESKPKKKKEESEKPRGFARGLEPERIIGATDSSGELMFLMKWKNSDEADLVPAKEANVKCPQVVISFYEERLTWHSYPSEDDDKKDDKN
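Compound inhibition of the preformed complex between 50 nM HP1-beta and 50 nM biotinylated H3K9me3 peptide was read by AlphaScreen. Buffer was PBS pH 7.4 with 0.01% Tween-20. Incubations ran 30 min at room temperature, with 10 ug/mL donor/acceptor beads.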
BAZ2B inh: blocks human BAZ2B; Q9UIF8; AlphaScreen BAZ2B-H3K14Ac peptide displacement; Potency, µM (top dose mostly 114 µM), usual class: inhibitors; actives 4.4% (n = 360,000); AID 504333; note: nearly all actives have a fitted effect of over 60% in size
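Multi-concentration screen (max 110 uM) measuring displacement of acetylated histone H3 peptide from BAZ2B by AlphaScreen, using 50 nM protein, 50 nM peptide and 10 ug/mL streptavidin donor plus Ni-chelate acceptor beads.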
JMJD2A Tudor inh: blocks the human JMJD2A Tudor domain. O75164. AlphaScreen JMJD2A-Tudor / H3K4me3 peptide binding. Potency, µM (top dose mostly 114 µM), most hits filed as inhibitors. actives 4.4% (n = 390,000). AID 504339; note: nearly all actives have a fitted effect of over 50% in size
L3MBTL1 block: L3MBTL1 (human) inhibition. Q9Y468. AlphaScreen L3MBTL1–H3K9me1 peptide binding. Potency, µM (doses to about 57.1 µM), hits mostly inhibitors. actives 0.66% (n = 230,000); note: nearly all actives have a fitted effect of over 60% in size
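L3MBTL1 50 nM + b-AHA-H3(1-15)K9me1 75 nM, 30 min RT; compound added, 30 min RT; streptavidin donor/Ni-chelate acceptor beads 10 ug/mL each final, 30 min RT dark; AlphaScreen read.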
PI5P4Ka inh: inhibitors of human PI5P4K alpha; PI5P4Kalpha enzyme, ADP-Glo luminescence, 60 min; hits give low values; P48426; actives 1.2% (n = 330,000); max response, %; active = max response of -50% or lower; inconclusive = between -30% and -50%; inactive = -30% or higher; note: value at the top dose of about 77 µM
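Controls without substrate or without enzyme flank wells where PI5P4Kalpha converts substrate using 5 microM ATP (final). Incubation lasts 60 minutes at room temperature; ADP formed is read by ADP-Glo luminescence.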
G9a block: blocks human histone lysine methyltransferase G9a. Q96KQ7. G9a H3K9 monomethylation, AlphaScreen, 2 h. Potency, µM (doses to about 102 µM), hits mostly inhibitors. actives 8.8% (n = 350,000); note: nearly all actives have a fitted effect of over 75% in size
Target sequence (Q96KQ7 913-1193 limits assumed): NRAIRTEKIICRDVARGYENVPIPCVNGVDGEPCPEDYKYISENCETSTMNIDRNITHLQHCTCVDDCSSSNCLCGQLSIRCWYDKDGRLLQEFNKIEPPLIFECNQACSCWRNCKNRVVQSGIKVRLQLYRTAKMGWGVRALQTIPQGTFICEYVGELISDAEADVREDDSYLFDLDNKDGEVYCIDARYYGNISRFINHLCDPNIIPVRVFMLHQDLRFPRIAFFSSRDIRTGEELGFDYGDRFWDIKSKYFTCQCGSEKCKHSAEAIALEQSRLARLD
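Enzyme 20 nM + cpd, 15 min RT; add b-H3K9 pep 500 nM / SAM 20 uM; 2 h RT; anti-H3K9me1 Ab 0.5 ug/mL + SA donor / anti-rabbit acceptor beads 20 ug/mL each, 10 min; AlphaScreen read.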
Each line names hits and unclear results; the compound was inactive in the other large screens. Unless noted, calls come from the whole dose curve; as a rule, active = well fitted inhibition curve with a large enough effect; inconclusive = small, poorly fitted or top-dose-only effect; inactive = no such curve, though single readings can be large or run the other way.

COc1ccc2c(c1)c(N1CCCC1=O)c(C(=O)Nc1ccc(Cl)cc1C)n2C	none (no result: L3MBTL1 block, PI5P4Ka inh)
O=C(NNc1cccc(Cl)n1)c1ccc(Cl)nc1	JMJD2A Tudor inh inconclusive
COc1cc(C(=O)Nc2cc3c(cc2C)n(C)c(=O)c(=O)n3C)cc(OC)c1OC	none (no result: L3MBTL1 block, PI5P4Ka inh)
COCCNC(=O)Cn1nc(N2CCN(c3ccccc3OC)CC2)ccc1=O	none (no result: L3MBTL1 block, PI5P4Ka inh)
CCOc1ccccc1NC(=O)C1CCN(S(=O)(=O)c2cc(Br)cc3c2N(C(C)=O)CC3)CC1	none (no result: L3MBTL1 block, PI5P4Ka inh)
COC(=O)C1=C(C(=O)OC)C(c2cc(Br)ccc2O)c2sc(=O)[nH]c2S1 (stereo not given)	BAZ2B inh inconclusive, G9a block 3.2µM
CCS(=O)(=O)c1ccc2oc(SCC(=O)NC34CC5CC(CC(C5)C3)C4)nc2c1	BAZ2B inh 56µM (no result: L3MBTL1 block)
Cc1ccc(S(=O)(=O)N2CCOCC2)cc1NC(=O)CNC1CCCC1	JMJD2A Tudor inh 5µM (no result: G9a block)
C[N+]1(C)CCC(=C2c3ccccc3CC(=O)c3sccc32)CC1	BAZ2B inh 7.1µM, L3MBTL1 block inconclusive, G9a block 6.3µM (no result: PI5P4Ka inh)
CC(C)N(C(=O)CSc1nnc(Cn2nnc3ccccc32)n1C)C(C)C	none (no result: L3MBTL1 block)
O=C(CSc1cn[nH]n1)Nc1ccc(O)c(C(=O)O)c1	G9a block 12.6µM (no result: L3MBTL1 block)
CC(=O)c1cccc(NC(=O)CN2C(=O)CCc3cc(S(=O)(=O)N4CCCCC4)ccc32)c1	none (no result: L3MBTL1 block, PI5P4Ka inh)
O=C(CSC1=NCCS1)Nc1ccnc2ccccc12	none (no result: PI5P4Ka inh)
O=C(CCCCCN1CCN(c2ccccc2-c2ccccc2)CC1)NC1CCCc2ccccc21 (stereo not given)	G9a block 13µM (no result: HP1b binding inh, BAZ2B inh, JMJD2A Tudor inh, L3MBTL1 block, PI5P4Ka inh)
O=C(Nc1ccc(Cl)cc1)C1CCC(CNS(=O)(=O)c2ccc(Br)s2)CC1 (stereo not given)	none (no result: L3MBTL1 block, PI5P4Ka inh)
O=C(COc1ccc2c(c1)OCO2)Nc1ccccc1F	BAZ2B inh inconclusive, G9a block inconclusive
CC(=O)C1=C(O)C(=O)N(Cc2cccnc2)C1c1ccc(C(C)C)cc1 (stereo not given)	G9a block 56µM
Cc1ccc(C(NC(=O)N2CCCC2)C(Cl)Cl)cc1F (stereo not given)	G9a block 35.5µM
Cc1ccc(C2=Nc3ccccc3N(CC(=O)NCc3ccccc3Cl)C(=O)C2)cc1C	none (no result: L3MBTL1 block, PI5P4Ka inh)
CC(C)(C)c1cc(Cl)ccc1OCCOCCN1CCCC1	BAZ2B inh inconclusive, JMJD2A Tudor inh 20µM, G9a block 25µM
Cc1ccc(S(=O)(=O)Nc2cccc(C(=O)N3CCN(c4ccccc4O)CC3)c2)cc1F	G9a block 50µM
CN(C)c1ncc2nc(-c3ccc(Cl)cc3)c(=O)n(Cc3cccs3)c2n1	none (no result: HP1b binding inh, BAZ2B inh, JMJD2A Tudor inh, L3MBTL1 block, PI5P4Ka inh)
COc1cccc(CNC(=O)CC2C(=O)NCCN2CCCc2ccccc2)c1 (stereo not given)	G9a block 50.1µM (no result: L3MBTL1 block)
O=c1cc(CO)oc(CN2CCN(CCO)CC2)c1O	JMJD2A Tudor inh 2.8µM, G9a block inconclusive (no result: L3MBTL1 block)
CCCCC1CCC(C(=O)N2CC(=O)Nc3ccc(F)cc3C2c2ccc(F)cc2)CC1 (stereo not given)	none (no result: L3MBTL1 block, PI5P4Ka inh)
COc1ccc(-c2cn3nc(N4CCCC(C(=O)Nc5cc(C)ccc5C)C4)sc3n2)cc1 (stereo not given)	JMJD2A Tudor inh inconclusive, G9a block inconclusive (no result: L3MBTL1 block, PI5P4Ka inh)
CC1CCCC(C)N1/N=C/c1ccc(N(C)C)cc1 (stereo not given)	G9a block 39.8µM
Cc1c(C#N)c(N)nc2c3c(sc12)NC(=O)CC3c1ccc(Cl)cc1 (stereo not given)	none
O=C1c2cccc3cccc(c23)C(=O)N1c1ccc2ncccc2c1	BAZ2B inh inconclusive, JMJD2A Tudor inh 79.4µM, G9a block 25.1µM
O=C(Nc1sc2c(c1C(=O)O)CCC2)c1ccccc1	BAZ2B inh 79.4µM, JMJD2A Tudor inh inconclusive, PI5P4Ka inh inconclusive, G9a block inconclusive (no result: L3MBTL1 block)
